Results on 4 compounds are retold here after PubChem BioAssay (EPA / NIEHS).

Common to all, as to settings: mRNA level, 48 h; actives raise or lower the signal
Read-out in assay [1]: matrix metalloproteinase-10 (MMP10), MMP10 (gene 4319)
Briefly: LTEA_HepaRG_MMP10: Life Technologies and Expression Analysis (LTEA) Assay for matrix metalloproteinase-10 (MMP10) using HepaRG (AID 2283517). The essentials:
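In differentiated HepaRG cultures kept in 0.5% DMSO, test chemicals act for 48 h over an eight-point range with a top dose of 100 uM. Expression is then quantified by TaqMan RT-PCR against ACTB, GAPDH and POLR2A.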

Read-out in the next assay: MYC, MYC (gene 4609)
As to the kind of experiment: LTEA_HepaRG_MYC: Life Technologies and Expression Analysis (LTEA) Assay for MYC using HepaRG (AID 2283518). The essentials:
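qRT-PCR read-out of MYC transcript (Fluidigm TaqMan, housekeeping-normalized) after 48 h chemical exposure of HepaRG cells; eight concentrations, top 100 uM, half-log steps. Bidirectional curve fitting against 0.5% DMSO vehicle baseline.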

Read-out in assay [2]: matrix metalloproteinase-3 (MMP3), MMP3 (gene 4314)
Briefly: LTEA_HepaRG_MMP3: Life Technologies and Expression Analysis (LTEA) Assay for matrix metalloproteinase-3 (MMP3) using HepaRG (AID 2283519). The essentials:
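Human liver HepaRG cultures received chemicals (top concentration 100 uM, 0.5% DMSO) for 48 h in duplicate. MMP3 mRNA induction or loss was then assessed via TaqMan qRT-PCR with housekeeping-gene normalisation.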

Read-out in assay [3]: Paternally Expressed 10 (PEG10), PEG10 (gene 23089)
As to the kind of experiment: LTEA_HepaRG_PEG10: Life Technologies and Expression Analysis (LTEA) Assay for Paternally Expressed 10 (PEG10) using HepaRG (AID 2283520).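 As to AC50: PEG10 transcript by qRT-PCR normalised to ACTB GAPDH and POLR2A.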 In outline:
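PEG10 transcript measured by Fluidigm qRT-PCR, normalized to three housekeeping genes, in HepaRG cells treated 48 h (highest 100 uM, half-log steps, 0.5% DMSO vehicle). Cells plated 48 h before switching to serum-free induction medium.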

Read-out in assay [4]: Protein phosphatase 2A (PPP2R4), PTPA (gene 5524)
As to the kind of experiment: LTEA_HepaRG_PPP2R4: Life Technologies and Expression Analysis (LTEA) Assay for Protein phosphatase 2A (PPP2R4) using HepaRG (AID 2283522). In outline:
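Expression was quantified by Fluidigm qRT-PCR normalised to three housekeeping genes after 48 h treatment. Human HepaRG cells received an 8-point series from 100 µM downward by half-logs, in duplicate with 0.5% DMSO vehicle and 1 mM phenobarbital as induction control.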

Read-out in assay [5]: solute carrier (SLC22A1), SLC22A1 (gene 6580)
As to the kind of experiment: LTEA_HepaRG_SLC22A1: Life Technologies and Expression Analysis (LTEA) Assay for solute carrier (SLC22A1) using HepaRG (AID 2283524).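 As to AC50: TaqMan qRT-PCR normalized to ACTB GAPDH and POLR2A housekeeping genes.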 In outline:
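Transcript induction or suppression of SLC22A1 in human HepaRG cultures is scored after 48 h chemical treatment, with DMSO (0.5%) as baseline for bidirectional fitting. Concentrations span eight half-log points topping at 100 uM.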

Read-out in assay [6]: Pyruvate Dehydrogenase Kinase 4 (PDK4), PDK4 (gene 5166)
Briefly: LTEA_HepaRG_PDK4: Life Technologies and Expression Analysis (LTEA) Assay for Pyruvate Dehydrogenase Kinase 4 (PDK4) using HepaRG (AID 2283525). The essentials: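 Eight-point, half-log concentration series (max 100 uM, 0.5% DMSO) applied to differentiated HepaRG cells for 48 h in duplicate. Endpoint: PDK4 mRNA induction or repression by qRT-PCR against DMSO baseline.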

Read-out in assay [7]: NAD(P)H dehydrogenase [quinone] 1 (NQO1), NQO1 (gene 1728)
As to the kind of experiment: LTEA_HepaRG_NQO1: Life Technologies and Expression Analysis (LTEA) Assay for NAD(P)H dehydrogenase [quinone] 1 (NQO1) using HepaRG (AID 2283526). The essentials: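 NQO1 transcript induction or loss measured by TaqMan qRT-PCR, referenced to three housekeeping genes and fitted bidirectionally against 0.5% DMSO. HepaRG cultures exposed 48 h, duplicate, eight-point half-log series, top 100 uM.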

Read-out in assay [8]: Nuclear factor erythroid 2-related factor 2 (Homo sapiens) (UniProt Q16236)
As to the kind of experiment: LTEA_HepaRG_NFE2L2: Life Technologies and Expression Analysis (LTEA) Assay for Nuclear factor erythroid 2-related factor 2 (NFE2L2) Transcription Factor using HepaRG (AID 2283527).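 As to outcome: TaqMan qRT-PCR transcript level normalised to ACTB GAPDH and POLR2A housekeeping genes.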 The essentials: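 Human liver HepaRG line treated in duplicate for 48 h with an eight-point series topping at 100 uM. Gene expression of NFE2L2 by qRT-PCR, bidirectionally fitted against the vehicle control.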

Read-out in assay [9]: succinate dehydrogenase complex iron sulfur subunit B (SDHB), SDHB (gene 6390)
Briefly: LTEA_HepaRG_SDHB: Life Technologies and Expression Analysis (LTEA) Assay for succinate dehydrogenase complex iron sulfur subunit B (SDHB) using HepaRG (AID 2283528). In outline:
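HepaRG cells (~100,000/well, plated 48 h) exposed in duplicate for 48 h in serum-free induction medium to 8-point half-log series from 100 uM in 0.5% DMSO; mRNA by qRT-PCR normalised to ACTB, GAPDH, POLR2A; bidirectional fit versus DMSO.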

Read-out in assay [10]: Signal transducer and activator of transcription 3 (Homo sapiens) (UniProt P40763)
Briefly: LTEA_HepaRG_STAT3: Life Technologies and Expression Analysis (LTEA) Assay for Signal transducer and activator of transcription (STAT3) using HepaRG (AID 2283529). The essentials: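 In this transcriptional endpoint, HepaRG cultures receive test chemicals at up to 100 uM for 48 h, tested in duplicate. STAT3 mRNA is normalized to ACTB, GAPDH and POLR2A.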

Read-out in assay [11]: solute carrier (SLCO1B1), SLCO1B1 (gene 10599)
Briefly: LTEA_HepaRG_SLCO1B1: Life Technologies and Expression Analysis (LTEA) Assay for solute carrier (SLCO1B1) using HepaRG (AID 2283530). In outline:
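SLCO1B1 transcript read by qRT-PCR (Fluidigm arrays), normalized to three housekeeping genes, after 48 h chemical exposure of HepaRG cells; bidirectional concentration-response fitting versus 0.5% DMSO baseline. Eight-point half-log series, maximum 100 uM.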

Read-out in assay [12]: sulfotransferase 2A1 (SULT2A1), SULT2A1 (gene 6822)
As to the kind of experiment: LTEA_HepaRG_SULT2A1: Life Technologies and Expression Analysis (LTEA) Assay for sulfotransferase 2A1 (SULT2A1) using HepaRG (AID 2283531). The essentials:
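HepaRG, 48 h chemical exposure, 8-pt half-log curve from 100 uM in 0.5% DMSO, duplicates. Readout: TaqMan qRT-PCR of SULT2A1 mRNA, housekeeping-normalized. Bidirectional fit vs DMSO baseline.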

Read-out in assay [13]: Transforming Growth Factor (TGFA), TGFA (gene 7039)
As to the kind of experiment: LTEA_HepaRG_TGFA: Life Technologies and Expression Analysis (LTEA) Assay for Transforming Growth Factor (TGFA) using HepaRG (AID 2283532). In outline:
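Gene expression of TGFA was quantified by qRT-PCR after human HepaRG cells were treated for 48 h with test chemicals (eight concentrations, highest 100 uM, 0.5% DMSO). Activity in either direction was fitted relative to DMSO.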

Read-out in assay [14]: Transforming Growth Factor (TGFB1), TGFB1 (gene 7040)
Briefly: LTEA_HepaRG_TGFB1: Life Technologies and Expression Analysis (LTEA) Assay for Transforming Growth Factor (TGFB1) Transporter using HepaRG (AID 2283533). The essentials:
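qRT-PCR readout of TGFB1 transcript in HepaRG lysates, normalized to three housekeeping genes; gain or loss of signal fitted relative to 0.5% DMSO vehicle. Exposure: 48 h, 8-point curve from 100 uM, duplicate wells.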

Read-out in a further assay: TIMP1, TIMP1 (gene 7076)
As to the kind of experiment: LTEA_HepaRG_TIMP1: Life Technologies and Expression Analysis (LTEA) Assay for TIMP1 using HepaRG (AID 2283534).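 As to outcome: TaqMan qRT-PCR signal normalized to ACTB GAPDH and POLR2A housekeeping genes.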 In outline:
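HepaRG, 48 h exposure, 8-pt half-log series from 100 uM in 0.5% DMSO, duplicates; TIMP1 transcript by Fluidigm qRT-PCR, housekeeping-normalized; bidirectional curve fit vs DMSO baseline.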

Read-out in assay [15]: Tumor necrosis factor receptor 1 (TNFRSF1A), TNFRSF1A (gene 7132)
Briefly: LTEA_HepaRG_TNFRSF1A: Life Technologies and Expression Analysis (LTEA) Assay for Tumor necrosis factor receptor 1 (TNFRSF1A) using HepaRG (AID 2283535). In outline:
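HepaRG, 48 h plating then 48 h chemical exposure, serum-free induction media; 8-pt CRC from 100 uM, half-log, 0.5% DMSO vehicle, duplicates. Readout: TaqMan qRT-PCR (Fluidigm), housekeeping-gene normalized; bidirectional fit vs DMSO.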

Read-out in assay [16]: Thyroid Hormone Responsive (THRSP), THRSP (gene 7069)
As to the kind of experiment: LTEA_HepaRG_THRSP: Life Technologies and Expression Analysis (LTEA) Assay for Thyroid Hormone Responsive (THRSP) using HepaRG (AID 2283536). In outline:
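Cell model: human HepaRG, approx. 100,000 cells/well, 0.5% DMSO vehicle. Exposure lasts 48 h; phenobarbital 1 mM serves as induction positive control. Gene expression is measured by qRT-PCR against three endogenous control genes.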

Read-out in assay [17]: Nuclear factor NF-kappa-B p105 subunit (Homo sapiens) (UniProt P19838)
Briefly: LTEA_HepaRG_NFKB1: Life Technologies and Expression Analysis (LTEA) Assay for Nuclear Factor Kappa B Subunit 1 (NFKB1) using HepaRG (AID 2283521). In outline: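 Differentiated human HepaRG cells in serum-free induction medium with 0.5% DMSO were exposed for 48 h to eight half-log concentrations, top 100 uM, in duplicate. NFKB1 mRNA measured by Fluidigm TaqMan qRT-PCR, normalised to ACTB, GAPDH and POLR2A; bidirectional fit versus DMSO.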

Read-out in assay [18]: Phosphatase and tensin (PTEN), PTEN (gene 5728)
As to the kind of experiment: LTEA_HepaRG_PTEN: Life Technologies and Expression Analysis (LTEA) Assay for Phosphatase and tensin (PTEN) using HepaRG (AID 2283523). The essentials: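 Expression of PTEN is quantified in the human liver line HepaRG following two days of dosing (top concentration 100 uM, half-log dilutions, 0.5% DMSO). Values derive from bidirectional curve fitting relative to DMSO controls.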

Active and inactive are the calls of the source. The calls were made as follows: active = hit-call score of the fitted dose curve at least 0.9, where 1 is the maximum; inactive = score below 0.9.

Signal transducer and activator of transcription 3 (Homo sapiens), sequence (P40763 whole entry, looked up): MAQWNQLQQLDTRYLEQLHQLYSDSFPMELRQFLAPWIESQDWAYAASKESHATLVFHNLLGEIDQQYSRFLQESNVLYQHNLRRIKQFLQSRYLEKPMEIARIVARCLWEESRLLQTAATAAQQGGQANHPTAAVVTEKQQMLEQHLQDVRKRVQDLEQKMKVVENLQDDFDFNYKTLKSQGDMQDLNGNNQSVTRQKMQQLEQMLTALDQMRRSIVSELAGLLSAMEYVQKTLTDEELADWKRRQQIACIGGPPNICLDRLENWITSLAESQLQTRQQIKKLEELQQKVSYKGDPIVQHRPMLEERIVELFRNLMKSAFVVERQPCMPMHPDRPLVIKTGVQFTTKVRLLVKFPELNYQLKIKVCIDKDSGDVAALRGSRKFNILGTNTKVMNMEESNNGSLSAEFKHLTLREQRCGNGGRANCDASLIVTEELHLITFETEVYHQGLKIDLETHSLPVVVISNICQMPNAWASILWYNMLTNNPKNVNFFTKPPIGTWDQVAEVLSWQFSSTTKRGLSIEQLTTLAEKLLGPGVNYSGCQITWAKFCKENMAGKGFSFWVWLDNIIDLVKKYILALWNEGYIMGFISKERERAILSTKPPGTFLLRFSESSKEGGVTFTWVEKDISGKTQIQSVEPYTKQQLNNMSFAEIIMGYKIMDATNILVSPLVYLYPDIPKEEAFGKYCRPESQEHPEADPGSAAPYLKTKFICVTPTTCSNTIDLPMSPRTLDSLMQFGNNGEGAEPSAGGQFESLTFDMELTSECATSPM
Nuclear factor erythroid 2-related factor 2 (Homo sapiens), sequence (Q16236 whole entry, looked up): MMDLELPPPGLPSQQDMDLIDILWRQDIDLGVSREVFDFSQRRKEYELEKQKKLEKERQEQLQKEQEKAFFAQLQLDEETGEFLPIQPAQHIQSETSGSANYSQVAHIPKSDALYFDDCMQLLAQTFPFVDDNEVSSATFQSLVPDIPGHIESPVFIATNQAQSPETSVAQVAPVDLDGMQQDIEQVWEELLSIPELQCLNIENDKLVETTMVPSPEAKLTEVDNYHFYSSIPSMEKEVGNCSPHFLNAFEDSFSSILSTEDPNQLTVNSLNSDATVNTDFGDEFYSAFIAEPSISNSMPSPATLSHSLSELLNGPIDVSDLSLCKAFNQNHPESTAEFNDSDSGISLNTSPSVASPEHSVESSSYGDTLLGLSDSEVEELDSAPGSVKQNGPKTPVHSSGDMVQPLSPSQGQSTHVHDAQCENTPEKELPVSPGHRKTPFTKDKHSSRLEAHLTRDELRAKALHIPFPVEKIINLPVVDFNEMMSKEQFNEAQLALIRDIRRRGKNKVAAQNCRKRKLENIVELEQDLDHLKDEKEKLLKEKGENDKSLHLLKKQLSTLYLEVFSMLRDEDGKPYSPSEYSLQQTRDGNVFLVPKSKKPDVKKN
Nuclear factor NF-kappa-B p105 subunit (Homo sapiens), sequence (P19838 whole entry, looked up): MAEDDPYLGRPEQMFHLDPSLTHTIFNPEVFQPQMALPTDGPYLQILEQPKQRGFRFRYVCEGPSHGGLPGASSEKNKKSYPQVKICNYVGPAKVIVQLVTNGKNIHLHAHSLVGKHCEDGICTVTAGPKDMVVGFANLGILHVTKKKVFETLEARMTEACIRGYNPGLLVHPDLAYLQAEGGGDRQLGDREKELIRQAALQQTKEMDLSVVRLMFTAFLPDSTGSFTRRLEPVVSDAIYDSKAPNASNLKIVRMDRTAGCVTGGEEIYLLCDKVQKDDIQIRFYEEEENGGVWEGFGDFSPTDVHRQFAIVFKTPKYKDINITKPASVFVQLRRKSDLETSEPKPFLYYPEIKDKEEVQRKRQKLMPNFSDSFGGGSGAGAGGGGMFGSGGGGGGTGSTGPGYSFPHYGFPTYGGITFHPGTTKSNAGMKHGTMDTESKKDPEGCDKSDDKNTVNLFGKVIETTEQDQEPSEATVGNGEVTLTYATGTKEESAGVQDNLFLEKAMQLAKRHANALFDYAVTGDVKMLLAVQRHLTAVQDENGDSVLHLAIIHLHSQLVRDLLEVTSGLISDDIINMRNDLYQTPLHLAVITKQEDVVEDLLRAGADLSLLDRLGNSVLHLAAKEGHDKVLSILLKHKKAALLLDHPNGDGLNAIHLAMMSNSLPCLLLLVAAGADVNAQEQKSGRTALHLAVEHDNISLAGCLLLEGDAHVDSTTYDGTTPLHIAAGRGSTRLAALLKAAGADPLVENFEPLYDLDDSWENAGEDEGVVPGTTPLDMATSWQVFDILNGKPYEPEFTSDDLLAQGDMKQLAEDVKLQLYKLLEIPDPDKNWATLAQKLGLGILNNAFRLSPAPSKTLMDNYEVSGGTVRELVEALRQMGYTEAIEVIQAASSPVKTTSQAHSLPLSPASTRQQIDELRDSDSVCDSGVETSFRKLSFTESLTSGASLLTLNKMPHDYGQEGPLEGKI

In the case of `C=CCc1ccc(O)c(OC)c1`, the outcome in assay [1] is “inactive”; in the assay with MYC, MYC (gene 4609), “inactive”; in assay [2] it was “inactive”; in assay [3], “inactive”; in assay [4], “inactive”; in assay [5], “inactive”. In addition, the outcome in assay [6], in assay [7], in assay [8], in assay [9], in assay [10] and in [11] was inactive. In addition, the outcome in [12] was “inactive”; in [13], “inactive”; in [14], “inactive”; with TIMP1, TIMP1 (gene 7076), “inactive”; in [15] it was “inactive”; in assay [16], “inactive”.
As for `CCCCCCCCCCCCCO`, the outcome in assay [1] is “inactive”; with MYC, MYC (gene 4609) it was “inactive”; in [2], “inactive”; in assay [3], “inactive”; in [4] it was “inactive”; in assay [5] it was “inactive”. Further, the compound was classed as inactive in assay [6], in [7], in [8], in assay [9], in assay [10] and in [11]. The outcome is “inactive” in assay [12]; “inactive” in assay [13]; “inactive” in assay [14]; “inactive” in the assay with TIMP1, TIMP1 (gene 7076); “inactive” in assay [15]; “inactive” in [16].
Usually AC50 stands for the midpoint of the concentration-response curve, whichever way the signal moves. On to `CCc1c(C(=O)NN2CCCCC2)nn(-c2ccc(Cl)cc2Cl)c1-c1ccc(Br)cc1`, for which the AC50 is 33.2 µM (active) in assay [1]; 50 µM (active) with MYC, MYC (gene 4609); 29.3 µM (active) in [3]; 74.8 µM (active) in assay [17]; 40.4 µM (active) in assay [5]; 22.1 µM (active) in [6]. Also, the AC50 in assay [7] is 80.1 µM (active); in assay [8], 72.4 µM (active); in [11] it was 36.9 µM (active); in assay [12], 37.4 µM (active); in [13] it was 55.3 µM (active); in assay [14] it was 13.2 µM (active). Moreover, in the assay with TIMP1, TIMP1 (gene 7076), the concentration at half-maximal activity (AC50) is 86.5 µM (active). Moreover, the call in assay [4], in assay [9], in assay [10], in assay [15] and in assay [16] was inactive.
For `COc1ccc2c(c1)c(CC(=O)O)c(C)n2C(=O)c1ccc(Cl)cc1`, the outcome is “inactive” in [1]; “inactive” with MYC, MYC (gene 4609); “inactive” in assay [2]; “inactive” in assay [3]; “inactive” in assay [4]; “inactive” in assay [18]. Also, the outcome in [5], in assay [6], in [7], in assay [8], in assay [9] and in assay [10] was inactive. Further, the outcome was “inactive” in [11]; “inactive” in assay [12]; “inactive” in [13]; “inactive” in assay [14]; “inactive” with TIMP1, TIMP1 (gene 7076); “inactive” in assay [15]. Also, the compound was classed as inactive in assay [16].
